Reference: PubChem BioAssay (EPA / NIEHS)
Calls of active or inactive are those of the source. Rule for the calls: active = hit-call score of the fitted dose curve at least 0.9, where 1 is the maximum; inactive = score below 0.9.

What was measured:
[1] = ATG_E_Box_CIS: Attagene CIS-FACTORIAL HepG2 Assay for human Enhancer Box (E-box) (AID 2282936); settings: HepG2 E-box cis-reporter transcription, actives raise or lower the signal
Procedure, shortened: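 First, HepG2 cells receive multiple cis-regulated reporter constructs by transient transfection. Next, chemicals are applied for 24 h. Finally, reporter mRNA is quantified via RT-PCR and capillary electrophoresis, with DMSO as baseline.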

[2] = ATG_M_61_CIS: Attagene CIS-FACTORIAL HepG2 Assay for M61 Transcription Factor (Internal Marker) (AID 2282937); settings: HepG2 Attagene CIS-FACTORIAL M61 internal marker reporter; actives raise or lower the signal
Procedure, shortened: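 HepG2 cells transiently transfected with cis-element-driven multiple reporter transcription units, dosed for 24 h. Reporter mRNA measured by RT-PCR, 6-FAM primer-extension labelling, HpaI digestion and capillary electrophoresis; bidirectional fit versus DMSO baseline.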

[3] = ATG_EGR_CIS: Attagene CIS-FACTORIAL HepG2 Assay for human Early Growth Response 1 (EGR1) (AID 2282938); settings: HepG2 Attagene CIS-FACTORIAL EGR reporter mRNA; actives raise or lower the signal
Procedure, shortened: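 HepG2 cells transiently transfected with cis-promoter-driven multiplexed reporter transcription units; reporter mRNA measured 24 h after compound dosing by RT-PCR, 6-FAM primer extension, HpaI digestion and capillary electrophoresis. Bidirectional fit versus DMSO baseline.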

[4] = ATG_M_19_CIS: Attagene CIS-FACTORIAL HepG2 Assay for M19 Transcription Factor (Internal Marker) (AID 2282939); settings: HepG2 Attagene CIS-FACTORIAL M19 internal marker reporter; actives raise or lower the signal
Procedure, shortened: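 Chemical-treated HepG2 (24 h) with MRTU constructs; reporter transcripts detected by fluorescent RT-PCR fragment analysis on capillary electrophoresis. Internal background marker, DMSO as baseline.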

[5] = ATG_Ets_CIS: Attagene CIS-FACTORIAL HepG2 Assay for human Erythroblast Transformation Specific (ETS) (AID 2282941); settings: HepG2 ETS cis-reporter transcription, actives raise or lower the signal
Procedure, shortened: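 HepG2 cells transfected with multiple cis-regulated reporter units measuring endogenous ETS-driven transcription, 24 h after dosing. Reporter mRNA quantified by RT-PCR with capillary electrophoresis; bidirectional fit relative to DMSO.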

[6] = ATG_FoxO_CIS: Attagene CIS-FACTORIAL HepG2 Assay for human Forkhead box O (FoxO) (AID 2282943); settings: HepG2 Attagene cis-reporter, FoxO element, mRNA; actives raise or lower the signal
Procedure, shortened: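 HepG2 cells transiently transfected with cis-element-driven reporter units report endogenous FoxO activity. After 24 h chemical exposure, reporter mRNA quantified by RT-PCR, fluorescent labeling, HpaI digestion and capillary electrophoresis; bidirectional fit versus DMSO.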

[7] = ATG_GATA_CIS: Attagene CIS-FACTORIAL HepG2 Assay for human GATA Binding Protein (AID 2282944); settings: HepG2 GATA cis-element reporter, Attagene multiplex mRNA; actives raise or lower the signal
Procedure, shortened: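 Transfected cis-reporter HepG2 cells were treated with chemicals for 24 hours. Total RNA was then converted to cDNA, amplified with reporter-specific primers and analysed by fluorescent capillary electrophoresis, using DMSO-treated wells as baseline.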

[8] = ATG_GLI_CIS: Attagene CIS-FACTORIAL HepG2 Assay for human Zinc Finger Protein GLI1 (AID 2282945); settings: HepG2, Attagene cis-factorial reporter mRNA, GLI element; actives raise or lower the signal
Procedure, shortened: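 Transiently transfected HepG2 cells report endogenous transcription factor activity via cis-element-driven reporter units. After 24 h compound exposure, reporter mRNA was measured by RT-PCR with capillary electrophoresis; bidirectional fitting against DMSO baseline.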

[9] = target: Hepatocyte nuclear factor 3-beta (Homo sapiens) (UniProt Q9Y261); experiment: ATG_FoxA2_CIS: Attagene CIS-FACTORIAL HepG2 Assay for human Forkhead box A2 (FOXA2) (AID 2282942); settings: HepG2 cis-reporter transcription factor activity, 24 h; actives raise or lower the signal
Chain of Hepatocyte nuclear factor 3-beta (Homo sapiens) (Q9Y261 whole entry, looked up): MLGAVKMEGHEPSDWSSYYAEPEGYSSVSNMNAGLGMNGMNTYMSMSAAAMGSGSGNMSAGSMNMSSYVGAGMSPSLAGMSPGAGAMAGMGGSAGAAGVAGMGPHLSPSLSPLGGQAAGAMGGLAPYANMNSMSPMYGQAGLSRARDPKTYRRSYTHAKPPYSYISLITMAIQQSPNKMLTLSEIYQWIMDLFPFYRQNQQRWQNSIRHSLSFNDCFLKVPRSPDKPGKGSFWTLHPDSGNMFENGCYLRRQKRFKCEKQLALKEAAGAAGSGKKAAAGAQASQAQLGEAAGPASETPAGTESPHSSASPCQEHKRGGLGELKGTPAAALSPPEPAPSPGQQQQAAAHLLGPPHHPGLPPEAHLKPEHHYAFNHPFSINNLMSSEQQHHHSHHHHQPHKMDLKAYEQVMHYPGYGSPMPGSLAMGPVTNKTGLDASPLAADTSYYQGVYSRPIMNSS
Procedure, shortened: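 HepG2 cells transiently transfected with multiple cis-regulated reporter transcription units, dosed for 24 h. Reporter mRNA measured by RT-PCR, 6-FAM labelling, HpaI digestion and capillary electrophoresis; bidirectional fitting against DMSO baseline.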

SMILES	outcome [1]	outcome [2]	outcome [3]	outcome [4]	outcome [5]	outcome [6]	outcome [7]	outcome [8]	outcome [9]	AC50 [7]	AC50 [3]	AC50 [1]
O=C(O)c1cccnc1	inactive	inactive	inactive	inactive	inactive	inactive	inactive	inactive				
Oc1ccccc1O	inactive	inactive	inactive	inactive	inactive	inactive	inactive	inactive	inactive			
C#CC(O)C(CC)CCCC (stereo unspecified)	inactive	inactive	inactive	inactive	inactive	inactive		inactive	inactive	168 µM (active)		
CN(C)CCCN1c2ccccc2Sc2ccc(Cl)cc21	inactive	inactive		inactive	inactive	inactive	inactive	inactive	inactive		13.2 µM (active)	
NC=O	inactive	inactive	inactive	inactive	inactive	inactive	inactive	inactive	inactive			
CC(=O)S[C@H](C(=O)N[C@H]1Cc2ccccc2[C@H]2CCC[C@@H](C(=O)O)N2C1=O)C(C)C	inactive	inactive	inactive	inactive	inactive	inactive	inactive	inactive	inactive			
O=NO	inactive	inactive	inactive	inactive	inactive	inactive	inactive	inactive	inactive			
C/C=C/c1ccc(OC)cc1	inactive	inactive	inactive	inactive	inactive	inactive	inactive	inactive	inactive			
C=CCCCCCCCCCCCC	inactive	inactive	inactive	inactive	inactive	inactive	inactive	inactive	inactive			
Cc1cn([C@H]2C=C[C@@H](CO)O2)c(=O)[nH]c1=O	inactive	inactive	inactive	inactive	inactive	inactive	inactive	inactive	inactive			
S=c1[nH]c2ccccc2s1	inactive	inactive	inactive	inactive	inactive	inactive	inactive	inactive	inactive			
CC(C)(O)c1ccc(CNC(=O)c2cccnc2Oc2ccc(F)cc2)cc1	inactive	inactive	inactive	inactive	inactive	inactive	inactive	inactive	inactive			
C=CCc1ccc(OC)c(OC)c1	inactive	inactive	inactive	inactive	inactive	inactive	inactive	inactive	inactive			
CCCCCCC(C=O)=Cc1ccccc1	inactive	inactive	inactive	inactive	inactive	inactive	inactive	inactive	inactive			
O=C(Oc1ccccc1)c1cccc(C(=O)Oc2ccccc2)c1	inactive	inactive	inactive	inactive	inactive	inactive	inactive	inactive	inactive			
O=C1O[C@H]([C@H](O)CO)C(O)=C1O	inactive	inactive	inactive	inactive	inactive	inactive	inactive	inactive	inactive			
CC(C)(C)c1ccccc1	inactive	inactive	inactive	inactive	inactive	inactive	inactive	inactive	inactive			
C/C=C/C=C/C(=O)O	inactive	inactive	inactive	inactive	inactive	inactive	inactive	inactive	inactive			
CC(=O)OCC(COC(C)=O)OC(C)=O	inactive	inactive	inactive	inactive	inactive	inactive	inactive	inactive	inactive			
COC(=O)[C@H]1[C@H]2C[C@@H]3c4[nH]c5cc(OC)ccc5c4CCN3C[C@H]2C[C@@H](OC(=O)c2cc(OC)c(OC)c(OC)c2)[C@@H]1OC		inactive		inactive	inactive	inactive	inactive	inactive	inactive		8.83 µM (active)	51.6 µM (active)
CCCCC(CC)COC(=O)CCCCCCCC(=O)OCC(CC)CCCC (stereo unspecified)	inactive	inactive	inactive	inactive	inactive	inactive	inactive	inactive	inactive			
CCCCOC(=O)CCCCC(=O)OCCCC	inactive	inactive	inactive	inactive	inactive	inactive	inactive	inactive	inactive			
CC(=O)CC(c1ccccc1)c1c(O)c2ccccc2oc1=O (stereo unspecified)	inactive	inactive	inactive	inactive	inactive	inactive	inactive	inactive	inactive			
